Laboratory results from PMC5700166.

Tests used:
Test in all cases: protein-binding microarray (PBM); PBM: ~300 nM protein, 6 mM HEPES pH 7.8, 80 mM KCl, 0.5 mM EDTA, 0.5 mM EGTA, 6% glycerol, 35 ng/ul poly-dIdC, 1% milk, 1 h, room temperature; Ap Aiptasia and Nv Nematostella (sea anemones) / Co Capsaspora / Aq Amphimedon (sponge) / Dm Drosophila / Hu human; RHD is the Rel homology domain; high values mean tight binding
Settings in all cases: dsDNA, one strand shown
[1] = biological target: T1, GST-Ap-NF-kB RHD (Exaiptasia pallida (Aiptasia), UniProt A0A913YAJ5 2-422)
T1 sequence: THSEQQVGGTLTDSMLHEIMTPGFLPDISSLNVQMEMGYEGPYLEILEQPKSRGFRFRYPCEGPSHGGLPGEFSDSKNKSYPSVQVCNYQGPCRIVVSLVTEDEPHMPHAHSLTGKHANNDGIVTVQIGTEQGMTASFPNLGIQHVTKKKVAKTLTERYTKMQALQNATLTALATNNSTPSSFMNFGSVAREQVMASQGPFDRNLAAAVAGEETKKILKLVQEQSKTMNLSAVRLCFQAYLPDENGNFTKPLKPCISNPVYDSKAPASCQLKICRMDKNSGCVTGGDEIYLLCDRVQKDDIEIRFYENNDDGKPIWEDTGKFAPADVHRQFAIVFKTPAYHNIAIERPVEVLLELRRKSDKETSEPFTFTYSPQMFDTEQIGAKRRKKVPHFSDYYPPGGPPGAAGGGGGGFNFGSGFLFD

[2] = biological target: T2, GST-Nv-NF-kB (Cys allele) (Nematostella vectensis, UniProt E5G601 2-411)
T2 sequence: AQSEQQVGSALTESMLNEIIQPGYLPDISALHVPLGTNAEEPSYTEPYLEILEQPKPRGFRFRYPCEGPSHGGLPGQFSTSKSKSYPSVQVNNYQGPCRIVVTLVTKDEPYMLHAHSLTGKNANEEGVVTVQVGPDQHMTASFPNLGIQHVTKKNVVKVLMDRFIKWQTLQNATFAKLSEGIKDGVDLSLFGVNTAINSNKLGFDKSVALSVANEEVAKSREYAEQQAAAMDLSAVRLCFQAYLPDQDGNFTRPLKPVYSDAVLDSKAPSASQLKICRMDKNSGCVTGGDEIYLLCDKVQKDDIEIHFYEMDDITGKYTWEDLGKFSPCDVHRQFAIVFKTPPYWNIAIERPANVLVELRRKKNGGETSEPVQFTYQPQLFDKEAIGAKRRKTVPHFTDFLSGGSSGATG

[3] = biological target: T3, GST-Co-NF-kB (Capsaspora owczarzaki, UniProt F1ARL5 200-546)
T3 sequence: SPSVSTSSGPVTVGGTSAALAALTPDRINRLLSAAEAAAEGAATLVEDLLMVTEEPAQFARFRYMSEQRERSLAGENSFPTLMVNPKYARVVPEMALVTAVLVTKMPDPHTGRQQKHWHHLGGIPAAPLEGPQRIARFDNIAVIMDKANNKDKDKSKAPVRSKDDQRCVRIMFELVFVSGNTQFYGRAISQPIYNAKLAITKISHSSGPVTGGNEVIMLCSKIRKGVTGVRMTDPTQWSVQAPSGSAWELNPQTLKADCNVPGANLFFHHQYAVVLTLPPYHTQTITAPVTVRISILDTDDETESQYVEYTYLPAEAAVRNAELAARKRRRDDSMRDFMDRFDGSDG

[4] = biological target: T4, GST-Dm-Relish (Drosophila melanogaster, UniProt Q94527 99-473)
T4 sequence: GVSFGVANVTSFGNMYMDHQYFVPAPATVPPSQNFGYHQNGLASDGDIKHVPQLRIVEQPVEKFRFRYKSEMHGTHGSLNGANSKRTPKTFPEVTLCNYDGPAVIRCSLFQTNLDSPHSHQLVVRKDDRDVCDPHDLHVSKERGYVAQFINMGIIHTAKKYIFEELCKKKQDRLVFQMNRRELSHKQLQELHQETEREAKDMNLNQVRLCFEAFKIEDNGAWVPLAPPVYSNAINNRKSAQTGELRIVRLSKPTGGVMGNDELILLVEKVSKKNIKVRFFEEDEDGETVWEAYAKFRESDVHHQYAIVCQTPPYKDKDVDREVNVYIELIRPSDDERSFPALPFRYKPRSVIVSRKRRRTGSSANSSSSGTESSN

[5] = biological target: T5, GST-Aq-NF-kB (Amphimedon queenslandica, UniProt A9Y5G7 2-389)
T5 sequence: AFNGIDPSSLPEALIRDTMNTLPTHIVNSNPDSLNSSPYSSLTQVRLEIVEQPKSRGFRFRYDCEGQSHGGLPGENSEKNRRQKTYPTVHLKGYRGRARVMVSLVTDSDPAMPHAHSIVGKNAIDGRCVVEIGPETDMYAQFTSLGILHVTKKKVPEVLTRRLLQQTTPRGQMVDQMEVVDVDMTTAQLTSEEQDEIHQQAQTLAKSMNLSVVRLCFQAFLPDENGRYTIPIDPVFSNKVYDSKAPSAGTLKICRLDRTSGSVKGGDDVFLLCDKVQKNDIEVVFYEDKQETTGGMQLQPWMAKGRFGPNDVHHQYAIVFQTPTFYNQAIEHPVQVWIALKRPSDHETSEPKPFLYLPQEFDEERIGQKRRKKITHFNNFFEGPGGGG

“CCGATTAACATCAACCCTCCCCCTGATGTTAATCGGGTCTTGATTCGCTTGACGCTGCTG” showed a binding signal [1] of 3.89 z-score, a binding signal [2] of 3.26 z-score and a binding signal [3] of 4.5 z-score. For the same sequence, the binding signal [4] was 2.76 z-score and the binding signal [5] was 3.64 z-score.

Work on “CCGATTAACATCAGGGGAAGGAATGATGTTAATCGGGTCTTGATTCGCTTGACGCTGCTG” yielded a binding signal [1] of 3.87 z-score, a binding signal [2] of 5.34 z-score and a binding signal [3] of 6.35 z-score. For the same sequence, the binding signal [4] was 3.59 z-score and the binding signal [5] was 4.05 z-score.

Work on “CCGATTAACATCAGGCCACCCCCTGATGTTAATCGGGTCTTGATTCGCTTGACGCTGCTG” yielded a binding signal [1] of 3.91 z-score, a binding signal [2] of 2.49 z-score and a binding signal [3] of 2.66 z-score. For the same sequence, the binding signal [4] was 5.42 z-score and the binding signal [5] was 5.7 z-score.

“CCGATTAACATCACCCCAGCCCCTGATGTTAATCGGGTCTTGATTCGCTTGACGCTGCTG” gave a binding signal [1] of 3.28 z-score, a binding signal [2] of 1.93 z-score and a binding signal [3] of 2.88 z-score. For the same sequence, the binding signal [4] was 2.39 z-score and the binding signal [5] was 2.91 z-score.

“CCGATTAACATCAGGGGGAGAGATGATGTTAATCGGGTCTTGATTCGCTTGACGCTGCTG” was tested, and the binding signal [1] was 3.84 z-score, the binding signal [2] was 3.66 z-score and the binding signal [3] was 5.69 z-score. For the same sequence, the binding signal [4] was 1.45 z-score and the binding signal [5] was 3.54 z-score.

“CCGATTAACATCAGGCTATCCCCTGATGTTAATCGGGTCTTGATTCGCTTGACGCTGCTG” gave a binding signal [1] of 4.44 z-score, a binding signal [2] of 3.67 z-score and a binding signal [3] of 2.18 z-score. For the same sequence, the binding signal [4] was 3.3 z-score and the binding signal [5] was 4.81 z-score.

For “CCGATTAACATCAGGGGTATACCTGATGTTAATCGGGTCTTGATTCGCTTGACGCTGCTG”, the binding signal [1] was 4.25 z-score, the binding signal [2] was 2.43 z-score and the binding signal [3] was 3.98 z-score. For the same sequence, the binding signal [4] was 4.15 z-score and the binding signal [5] was 4.94 z-score.

Sequence “CCGATTAACATCACATATTTCCCTGATGTTAATCGGGTCTTGATTCGCTTGACGCTGCTG” has a binding signal [1] of 3.32 z-score, a binding signal [2] of 4.97 z-score and a binding signal [3] of 4.94 z-score. The binding signal [4] was 1.93 z-score and the binding signal [5] was 5.18 z-score.

“CCGATTAACATCAAGGGATTTTCTGATGTTAATCGGGTCTTGATTCGCTTGACGCTGCTG” was tested, and the binding signal [1] was 5.78 z-score, the binding signal [2] was 6.63 z-score and the binding signal [3] was 1.57 z-score. For the same sequence, the binding signal [4] was 6.57 z-score and the binding signal [5] was 6.65 z-score.

“CCGATTAACATCAATTTCCCATATGATGTTAATCGGGTCTTGATTCGCTTGACGCTGCTG” gave a binding signal [1] of 1.56 z-score, a binding signal [2] of 3.3 z-score and a binding signal [3] of 2.34 z-score. It also gave a binding signal [4] of 2.14 z-score and a binding signal [5] of 2.17 z-score.
